Bioassay records as filed in PubChem BioAssay.
In the library only some 13% were active in any assay of this set; here they are far more common.
USP7 inh: blocks human USP7 ubiquitin-rhodamine cleavage. Q93009. purified USP7, Ub-rhodamine cleavage fluorescence. inhibition, % at 20 µM. 47,000 compounds, 0.3% hits. AID 1645854
Target sequence (Q93009 whole entry, looked up): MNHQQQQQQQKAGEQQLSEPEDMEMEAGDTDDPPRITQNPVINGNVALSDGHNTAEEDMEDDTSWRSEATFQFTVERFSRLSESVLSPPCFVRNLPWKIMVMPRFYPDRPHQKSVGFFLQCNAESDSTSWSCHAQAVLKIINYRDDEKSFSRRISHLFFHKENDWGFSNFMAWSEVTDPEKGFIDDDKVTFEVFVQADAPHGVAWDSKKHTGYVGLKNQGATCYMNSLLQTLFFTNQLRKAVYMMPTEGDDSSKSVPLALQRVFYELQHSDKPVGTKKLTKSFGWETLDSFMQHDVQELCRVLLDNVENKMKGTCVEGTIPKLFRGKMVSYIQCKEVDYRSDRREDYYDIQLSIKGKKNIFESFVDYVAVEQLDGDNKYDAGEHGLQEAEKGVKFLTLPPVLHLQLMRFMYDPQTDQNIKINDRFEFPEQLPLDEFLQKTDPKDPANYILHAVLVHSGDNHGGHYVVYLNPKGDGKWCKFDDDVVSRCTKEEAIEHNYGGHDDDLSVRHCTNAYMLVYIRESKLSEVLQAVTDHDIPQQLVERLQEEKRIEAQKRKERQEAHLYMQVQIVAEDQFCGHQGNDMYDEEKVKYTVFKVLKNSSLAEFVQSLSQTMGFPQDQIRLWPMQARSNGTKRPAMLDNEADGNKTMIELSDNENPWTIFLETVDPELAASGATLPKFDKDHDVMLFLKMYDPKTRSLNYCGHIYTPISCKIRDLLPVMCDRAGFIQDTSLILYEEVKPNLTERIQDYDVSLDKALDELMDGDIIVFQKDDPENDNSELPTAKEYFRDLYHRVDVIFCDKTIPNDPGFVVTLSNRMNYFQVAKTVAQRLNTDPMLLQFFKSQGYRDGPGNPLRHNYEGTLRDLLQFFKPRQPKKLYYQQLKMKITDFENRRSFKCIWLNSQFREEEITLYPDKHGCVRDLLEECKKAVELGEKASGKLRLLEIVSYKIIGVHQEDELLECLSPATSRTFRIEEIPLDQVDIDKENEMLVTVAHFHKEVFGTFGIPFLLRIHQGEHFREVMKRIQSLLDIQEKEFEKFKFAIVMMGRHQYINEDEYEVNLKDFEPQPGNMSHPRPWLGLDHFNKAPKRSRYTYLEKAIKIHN
USP17 inh: inhibitors of human USP17 deubiquitinase | A8MUK1 | purified USP17, Ub-rhodamine cleavage fluorescence, 3 h | inhibition, % at 50 µM | 47,000 compounds, 6.5% hits | AID 1645855
USP10 block: blocks human USP10 ubiquitin-rhodamine cleavage; Q14694; purified USP10, Ub-rhodamine fluorescence, 60 min; inhibition, % at 20 µM; 47,000 compounds, 1.1% hits; AID 1645856
USP8 inh: inhibitors of human USP8 deubiquitinase; P40818; 47,000 compounds, 4.2% hits; purified USP8, Ub-rhodamine cleavage fluorescence, 30 min; inhibition, % at 20 µM
USP30 inh: human USP30 deubiquitinase inhibition; Q70CQ3; purified USP30, Ub-rhodamine cleavage fluorescence; inhibition, % at 25 µM; 47,000 compounds, 5.3% hits
USP28 inh: inhibitors of human USP28 deubiquitinase; 47,000 compounds, 3% hits; purified USP28, Ub-rhodamine cleavage fluorescence, 30 min; Q96RU2; inhibition, % at 25 µM
* = called active by the depositor; i = inactive; · = no result given. No stated cut-off is given here; in the data, active means inhibition above about 30%; inactive means the rest.

SMILES	USP7 inh	USP17 inh	USP10 block	USP8 inh	USP30 inh	USP28 inh
CN1C(=O)C23SSC1(CO)C(=O)N2C1Nc2ccccc2C1(C12c4ccccc4NC1N1C(=O)C4(CO)SSC1(C(=O)N4C)C2O)C3O (stereo not drawn)	-39.5	-31.7	2.0	-0.1	9.0	14.7
Fc1ccc(CN2CCC23CCN(Cc2cccnc2)C3)cc1 (stereo not drawn)	2.2	1.2	-1.6	-9.5	-0.4	4.8
OCCN1CCOc2nc3cc4c(cc3cc2C1)OCO4	-4.6	-20.1	-5.7	-18.5	i	-45.5
CC[C@@]1(O)C[C@H](OC2CC(N(C)C)C(OC3CC(O)C(OC4CCC(=O)C(C)O4)C(C)O3)C(C)O2)c2c(cc3c(c2O)C(=O)c2c(O)ccc(O)c2C3=O)[C@H]1C(=O)OC (stereo partly drawn)	-2.6	70.9*	-7.0	-10.0	-13.1	13.2
CC(C)=CCOC(C)(C)[C@H]1OC2CC[C@@]3(C)C(CCC4Cc5c([nH]c6ccccc56)[C@@]43C)C23OC3[C@@H]1O (stereo partly drawn)	39.3*	87.0*	75.8*	39.9*	84.1*	88.2*
C[C@@H]1CC[C@@]2(OC1)O[C@H]1C[C@H]3[C@@H]4CC=C5C[C@@H](O[C@@H]6O[C@@H](CO)[C@@H](O[C@@H]7O[C@@H](C)[C@H](O[C@@H]8O[C@@H](C)[C@H](O)[C@H](O)[C@H]8O)[C@H](O)[C@H]7O)[C@H](O)[C@@H]6O[C@@H]6O[C@@H](C)[C@H](O)[C@H](O)[C@H]6O)CC[C@]5(C)[C@H]4CC[C@]3(C)[C@H]1[C@@H]2C	3.0	54.8*	-2.5	2.6	96.0*	38.0*
Cc1nc(NCc2ccco2)nc2c1COCC21CCNC1 (stereo not drawn)	0.0	-37.5	-1.0	-64.0	0.8	26.8
c1csc(CCN2CCc3nc4cccnc4cc3C2)c1	-138.3	-159.6	-9.9	-205.3	i	-279.9
COc1ccc(S(=O)(=O)n2cc(CCN3CCS(=O)(=O)CC3)c3ccccc32)cc1	4.0	·	1.7	-17.2	18.4	-6.1
Cc1nn(Cc2ccccc2)c(C)c1C(=O)NCc1ccccc1	0.1	11.9	3.1	18.8	27.6	14.3
Cn1c(=O)[nH]c2nncnc2c1=O	-12.5	72.9*	9.3	34.1*	-14.9	0.9
CN1CC[C@@H]2[C@H](C1)CN2C(=O)Nc1ccc(Cl)cc1	-3.5	-11.1	0.0	-4.8	-2.0	-4.6
O=C(COc1ccc([N+](=O)[O-])cc1)N1CCN(CCc2ccncc2)CC1	4.3	-16.7	6.4	-104.3	-0.1	-4.5
O=C(NCc1cccnc1)c1cccn(Cc2ccc(Cl)cc2)c1=O	-5.4	6.8	0.5	5.8	31.6*	13.7
O=C1N[C@@H]2CN(Cc3ccccc3)CC[C@H]2CO1	-0.4	2.9	-0.8	0.7	1.7	-3.7
CC[C@@]1([C@@H]2O[C@@H]([C@H]3O[C@@](O)(CO)[C@H](C)C[C@@H]3C)C[C@@H]2C)CC[C@H]([C@]2(C)CC[C@]3(C[C@H](O)[C@@H](C)[C@@H]([C@@H](C)[C@@H](O)[C@H](C)C(=O)O)O3)O2)O1	-0.5	-77.3	-0.5	0.2	-12.9	-19.9
COc1ccc(C2(CCNCc3ccc(Cl)cc3)CCOC(C)(C)C2)cc1 (stereo not drawn)	1.1	2.8	-1.8	0.0	34.1*	9.1
Cc1ccc(C)c(Cn2cccc(C(=O)Nc3ccccn3)c2=O)c1	-5.0	9.3	3.1	2.3	19.4	34.0*
Cc1nn(Cc2ccccc2)c(C)c1C(=O)NC1CCCc2ccccc21 (stereo not drawn)	-2.9	0.0	0.6	-1.6	54.0*	-4.1
NC1(c2nnnn2-c2ccccc2)CCCCC1	1.7	7.1	0.2	1.3	·	·
CO[C@@H]1C[C@@H](C[C@H]2CC[C@H](C)[C@H]([C@@H](C)C(=O)O)O2)O[C@]2(O[C@](C)([C@H]3CC[C@@](C)([C@@H]4O[C@@H]([C@H]5O[C@@](O)(CO)[C@H](C)C[C@@H]5C)C[C@@H]4C)O3)C[C@H]2C)[C@@H]1C	4.3	17.3	18.1	2.3	33.8*	19.5
Cc1cccc(CN2C[C@@H]3C[C@@H](c4nc(C)no4)O[C@@H]3C2)n1	2.7	-25.2	-3.8	-94.2	-25.6	-25.3
COc1cccc2c1NC(=O)C21CCN(C(=O)Nc2cccc(C)c2)CC1	-5.5	53.6*	-0.6	4.8	2.9	0.0
Cc1cccc(C)c1-n1nnnc1C1(N)CCC(C)CC1 (stereo not drawn)	2.8	21.0	-0.1	16.7	32.7*	12.6
CCc1nn2c(=O)cc(COC(=O)C(O)(c3ccccc3)c3ccccc3)nc2s1	-16.4	·	-7.3	15.0	-63.6	0.8
SMILES	USP7 inh	USP17 inh	USP10 block	USP8 inh	USP30 inh	USP28 inh
CC1=C(O)C(=O)C=C2C1=CC=C1[C@@]2(C)CC[C@@]2(C)[C@@H]3C[C@](C)(C(=O)O)CC[C@]3(C)CC[C@]12C	34.8*	54.1*	80.7*	45.5*	-57.7	64.1*
COc1cccc2c1NC(=O)C21CCN(C(=O)Nc2ccc(F)cc2)CC1	-2.7	-15.8	0.2	-13.6	1.1	-2.4
C=C1[C@H]2C[C@]3(C4CC5[C@@]6(C)CC[C@H](O)[C@]5(C3CC2=O)C4[N+]([O-])(CC)C6)[C@@H]1O (stereo partly drawn)	3.7	0.6	0.1	2.3	27.9	4.0
CC(C)C12CN3CC(C(C)C)(CN(C1)C3c1ccccn1)C2O (stereo not drawn)	7.1	39.2*	2.2	47.4*	13.1	19.5
CCNC(=O)N1CCC2(CC1)C(=O)N(Cc1ccccc1)c1c(OC)cccc12	-0.1	-4.1	-1.8	-5.2	-0.3	0.3
CC(C)=CCCC1(C)C=Cc2c(O)c3c(c(CC=C(C)C)c2O1)OC12C(=CC4CC1C(C)(C)OC2(C/C=C(/C)C(=O)O)C4=O)C3=O (stereo not drawn)	66.9*	89.3*	81.5*	73.4*	70.6*	82.2*
CCN(CC)C(=O)c1ccc(NC(=O)CN2CCc3cc(OC)c(OC)cc3C2)cc1	3.8	12.4	0.4	40.5*	10.3	11.1
Cc1c(O)c(C(=O)O)c(O)c2c1[C@H](C)[C@@H](C)OC2	-132.7	-20.1	-11.8	-325.9	-36.5	-13.4
Cc1ccccc1COc1ccc(C2SCC(=O)Nc3n[nH]c(C)c32)cc1 (stereo not drawn)	-51.5	36.2*	12.5	-32.0	41.2*	21.8
CC(=O)O[C@H]1[C@]2(O)C[C@]34SS[C@](CO)(C(=O)N3[C@@H]2C[C@@]12O[C@@H](C)C(C)(C)C2=O)N(C)C4=O	8.4	-32.6	0.9	1.3	62.9*	-2.0
O=C(Nc1nc2ccccc2s1)c1cccn(Cc2ccc(Cl)cc2)c1=O	10.3	7.4	9.5	5.1	-17.1	-13.0
CN=C(N)NCCC/C=C/CCC[C@H](C)C[C@H](C)C1OC(=O)C(C)C(O)/C=C/C(C)C(O)CC(O)C(C)C(O)CCC(C)C(O)CC2(O)OC(CC(OC(=O)CC(=O)O)CC(O)CC(O)C(C)C(O)/C=C/C=C/C1C)CC(O)C2O (stereo partly drawn)	-12.8	31.6*	-2.0	5.8	10.6	34.4*
